Hits are enriched below; roughly 21% of the tested compounds scored in any of these assays.
VP16 counter = Gal4-VP16 reporter inhibition counter-screen | Drosophila S2 Gal4-VP16 UAS-luciferase, luminescence, 20 h | AID 2546 | Potency, µM (doses to about 53.6 µM), actives largely listed as inhibitors | 310,000 tested, 3.5% active;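 also: Gal4-VP16 expression switched on by copper sulfate through the metallothionein promoter; nearly all actives have a fitted effect of over 50% in size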
DT40 TDP1 no CPT = qHTS for Inhibitors of human tyrosyl-DNA phosphodiesterase 1 (TDP1): qHTS in cells in absence of CPT; 420,000 tested, 15% active; DT40 Tdp1-/- hTDP1 cells, no CPT, ATP luminescence, 48 h; Potency, µM (titrated, usually from 46.2 µM), actives largely listed as inhibitors; AID 686978, 2013; also: nearly all actives have a fitted effect of over 55% in size
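A cellular qHTS used chicken DT40 cells lacking endogenous Tdp1 but carrying stably transfected human TDP1. Compounds were applied without camptothecin, and cell growth kinetics were judged by ATP-dependent luminescence after ≥48 hr.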
TDP1 cell CPT = DT40-hTDP1 cell growth loss with CPT; 420,000 tested, 12% active; Potency, µM (top dose mostly 46.2 µM), most hits filed as inhibitors; AID 686979; chicken DT40 Tdp1-/-;hTDP1 cells + 20 nM CPT, ATP luminescence, 48 h; also: nearly all actives have a fitted effect of over 55% in size
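Chicken DT40 Tdp1-/- cells complemented with human TDP1, 400 cells/well, exposed to compounds plus 20 nM camptothecin for at least 48 h at 37 C; viability read as ATP content by CellTiter-Glo luminescence.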
ELG1 repair inh = blocks ELG1-dependent DNA repair in HEK293T cells. 330,000 tested, 2.3% active. AID 504467. HEK293T ELG1-luciferase reporter, luminescence, 16 h; DNA damage induced by 5-fluorouridine. Potency, µM (series often up to 46.1 µM), actives largely listed as inhibitors; also: nearly all actives have a fitted effect of over 55% in size
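Quantitative HTS, concentration-response format. 2,000 cells/well co-treated with 5-fluorouridine and compound, 16 hr in 5% CO2 at 37 °C; ONE-Glo luminescence read after 30 min.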
RORg inh = blocks mouse ROR gamma transcriptional activity; P51450; 310,000 tested, 5.4% active; Drosophila S2 Gal4-RORgamma UAS-luciferase reporter, 20 h; Potency, µM (series often up to 53.6 µM), usual class: inhibitors; also: nearly all actives have a fitted effect of over 60% in size
Target sequence (P51450 whole entry, looked up, the tested form may be a part): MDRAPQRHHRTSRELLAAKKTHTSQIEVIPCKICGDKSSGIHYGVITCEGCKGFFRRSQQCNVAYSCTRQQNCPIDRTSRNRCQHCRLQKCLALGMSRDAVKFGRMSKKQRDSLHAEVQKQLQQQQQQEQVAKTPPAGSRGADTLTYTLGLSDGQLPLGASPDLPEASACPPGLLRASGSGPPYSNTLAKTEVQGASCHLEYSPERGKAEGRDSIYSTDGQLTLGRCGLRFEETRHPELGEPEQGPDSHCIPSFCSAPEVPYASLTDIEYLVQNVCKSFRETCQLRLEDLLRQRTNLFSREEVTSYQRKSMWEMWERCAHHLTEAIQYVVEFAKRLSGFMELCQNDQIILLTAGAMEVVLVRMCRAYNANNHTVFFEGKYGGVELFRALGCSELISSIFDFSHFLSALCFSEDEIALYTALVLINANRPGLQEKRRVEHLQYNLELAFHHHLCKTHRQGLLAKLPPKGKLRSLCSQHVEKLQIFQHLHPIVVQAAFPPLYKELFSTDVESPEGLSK
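Drosophila Schneider cells stably carrying a metallothionein-driven Gal4 DBD–ROR gamma fusion and a UAS-Photinus luciferase reporter were exposed to compound for 1 hr, then induced with copper sulfate (700 uM final) for 20 hr at ambient temperature before luminescence reading.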
IL1B secr inh = inhibitors of inflammasome signaling (IL-1 beta secretion); THP-1 LPS/ATP IL-1B secretion, AlphaLISA, 16 h; stronger effect = lower value; activity change, % at 57.5 µM; 360,000 tested, 4.7% active; AID 743279; in the data active = activity change below about -50%; inconclusive = mostly about -30% to -49%
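THP-1 cells pretreated 1 hr with compounds (up to 57.5 uM final), then stimulated with LPS (250 ng/mL final) plus ATP (1.25 mM final); secreted IL-1B measured by AlphaLISA after 16 hr, decreased signal indicating inhibition.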
Hits are given with their value; - = inactive; ? = inconclusive; . = no result shown; [ ] = remark or other dose. Unless noted, calls follow the shape of the dose curve; as a rule, active = well fitted curve in the direction sought with a large enough effect; inconclusive = small, poorly fitted or top-dose-only effect, or another doubt; inactive = no such curve, though single readings can be large; an effect the other way counts as inactive or inconclusive.

SMILES	VP16 counter	DT40 TDP1 no CPT	TDP1 cell CPT	ELG1 repair inh	RORg inh	IL1B secr inh
COc1cccc(NC(=O)Nc2nnc(N3C(C)CCCC3C)s2)c1 (stereo not given)	-	18µM	?	?	-	-
COc1ccc(OCCOC(=O)c2cc(S(=O)(=O)N3CCOCC3)c(Cl)cc2Cl)cc1	.	?	?	-	.	-94
OC[C@@H](O)CN1CCN(c2ccccc2)CC1	-	.	.	.	-	.
CN(Cc1ccc(Cl)cc1Cl)C(=O)C1CC(=O)N(Cc2ccco2)C1 (stereo not given)	.	?	-	.	.	-
O=C(O)CCNC(=O)OCC1c2ccccc2-c2ccccc21	-	?	8.2µM	-	-	-
Cc1nc2ccccc2c2nc3ccccc3n12	-	21µM	?	-	-	-
CS(=O)(=O)Nc1cccc(-c2cc(NC=O)c3ncc(-c4ccc(F)cc4)n3c2)c1	.	?	23µM	.	.	-
CCc1ccc2ncc(S(=O)(=O)c3ccc(C)c(C)c3)c(N3CCCC3)c2c1	?	15µM	23µM	-	?	-
COc1ccc(-c2c(-c3cc(OC)cc(OC)c3)n(C)c3ccc(-c4ccc(N(C)C)nc4)cc23)cc1	.	18µM	21µM	-	.	-
CN(C(=S)Nc1cccnc1)c1ccc(O)cc1	-	?	-	-	-	-
Cc1ccc(S(=O)(=O)N(C)C)cc1NC(=O)COC(=O)/C(=C/c1ccc(F)cc1)c1cccs1	-	26µM	13µM	?	?	-
Cc1ccc(/C=N/NC(=S)NCCc2ccccc2)s1	2.2µM	-	-	-	0.22µM	-
Nc1nonc1-n1nnc(C(=O)N/N=C/c2ccccc2Cl)c1-c1ccc2c(c1)OCO2	-	-	-	?	-	-
CCOC(=O)C(C)Sc1ccc2nnc(-c3ccc(OCC)cc3)n2n1 (stereo not given)	.	-	10µM	.	.	.
COC(=O)c1cnc(N)s1	.	-	-	.	.	-
CC(=O)c1cccc(NC(=O)c2cc(C)nc3c2c(C)nn3-c2cccc(Cl)c2C)c1	.	18µM	?	.	.	.
CC1(C(=O)Nc2ccc3c(c2)OCO3)Cc2c(-c3ccccc3)ccnc2O1 (stereo not given)	.	?	?	.	.	-
Cc1ccccc1OCC(=O)OCC(=O)NC1CCCC(C)C1C (stereo not given)	.	?	-	.	.	-
COc1cccc(/C=N/n2c(-c3cccs3)n[nH]c2=S)c1	-	-	-	-	7.08µM	-
COc1cc(NC(=O)c2cc([N+](=O)[O-])ccc2NC(=O)CNC2CCCCC2C)cc(OC)c1 (stereo not given)	-	?	?	?	-	-
O=C(N/N=C/c1c[nH]c2ccccc12)c1cc(-c2ccc(-c3ccccc3)cc2)n[nH]1	?	?	?	?	5.62µM	-
Cc1cccn2cc(-c3cccc(S(=O)(=O)N4CC(C)OC(C)C4)c3)nc12 (stereo not given)	-	?	?	-	-	-
Cc1ccccc1Nc1cc(=O)oc2ccccc12	-	21µM	12µM	?	-	-
Cc1ccc2nc(N(CCN(C)C)C(=O)c3ccc4c(c3)OCCO4)sc2c1	-	-	-	-	-	-
Cc1ccc(S(=O)(=O)N2CCSC2)cc1C	-	?	-	.	-	-
SMILES	VP16 counter	DT40 TDP1 no CPT	TDP1 cell CPT	ELG1 repair inh	RORg inh	IL1B secr inh
CC1=NC(Nc2nc(C)c3ccccc3n2)=NC(C)(C)C1	-	16.4µM	20.6µM	-	-	-99.9
Cc1cccc(C)c1NC(=O)C1c2ccccc2OCC(=O)N1Cc1cccnc1 (stereo not given)	.	-	-	.	.	-
O=C(c1ccc(Cn2c(=S)[nH]c3ccc(N4CCOCC4)cc3c2=O)cc1)N1CCN(c2ccc(F)cc2)CC1	-	16µM	16µM	?	?	-
COc1ccc(C(O)c2ncc(-c3ccccc3C)[nH]2)cc1F (stereo not given)	.	?	?	.	.	-
Cc1ccc(NC(=S)N(CCCN2CCN(C)CC2)Cc2cccs2)cc1C	-	-	-	-	-	-61
Nc1nc(SCC(=O)Nc2ccc(C(F)(F)F)cc2)[nH]c(=O)c1NC(=O)c1ccc(F)c(F)c1	-	-	-	-	-	-
O=C(COc1ccc(F)cc1)Nc1ccc2nc(SCC(=O)N3CCc4ccccc43)sc2c1	.	2.6µM	2.6µM	.	.	.
O=C(COC(=O)CCCOc1ccccc1)NC1CCS(=O)(=O)C1 (stereo not given)	.	-	-	-	.	-
Cn1c(=O)[nH]c(=O)c2c1nc(N1CCCC1)n2CCSc1nc2ccccc2[nH]1	-	.	.	-	-	.
COc1ccc(OC)c(C=NN=Cc2cc(OC)ccc2OC)c1	.	?	-	.	.	-
CN(C)S(=O)(=O)c1ccc2c(c1)C(=NO)c1cc(S(=O)(=O)N(C)C)ccc1-2	-	8.2µM	?	?	-	-
Cc1sc2ncnc(N3CCC(C(=O)Nc4sc5c(c4C(N)=O)CCC(C)C5)CC3)c2c1C (stereo not given)	.	?	?	?	.	-
O=C(O)c1ccc2c(c1)C(=O)N([C@H](Cc1ccc(F)cc1)C(=O)O)C2=O	-	.	.	.	-	.
CCOC(=O)c1c(C)[nH]c(C)c1S(=O)(=O)NCC(=O)NCc1cccc(Br)c1	.	-	-	.	.	.
CCC1CN(CCNC(=O)c2ccc(C#CC(C)(C)O)cc2)Cc2cc(OC)ccc2O1 (stereo not given)	.	?	-[9.04 µM]	.	.	.
COc1ccc(CNC(=O)CCC2N=C3c4ccccc4N=C(SCc4ccc(F)cc4)N3C2=O)cc1 (stereo not given)	.	23µM	?	.	.	.
O=C(CN1C(=O)NC2(CCc3ccccc32)C1=O)NCc1ccc(Cl)cc1 (stereo not given)	.	-	-	-	.	-
O=[N+]([O-])c1ccc(F)c(CN2CCN(c3ncc(Cc4ccccc4)cn3)CC2)c1	.	20.6µM	?	.	.	-
Cc1ccc(S(=O)(=O)N2CCN(S(=O)(=O)c3ccccc3)C2c2ccc(N(C)C)cc2)cc1 (stereo not given)	-	?	16µM	?	-	-
COc1ccc(N2CCN(C(=O)CCCCCn3c(=O)[nH]c4ccsc4c3=O)CC2)cc1	-	16.4µM	?	?	-	-
O=c1[nH]c(N/N=C/c2ccccc2Br)nnc1-c1ccccc1	?	23µM	15µM	-	?	-

Source: PubChem
